The values that follow come from article PMC7862700, “An all-to-all approach to the identification of sequence-specific readers for epigenetic DNA modifications on cytosine”.

Assay in all cases: DAPPL (digital affinity profiling via proximity ligation, sequencing); 10 mM Tris-HCl pH 7.5, 50 mM NaCl, 1 mM DTT, 4% glycerol, room temperature, 30 min; GST-TFs on glutathione beads, 16-mer random dsDNA library, 0.1% formaldehyde crosslink after washing; high values mean tight binding
The target of one assay is T1, FLI1 (Homo sapiens, UniProt Q01543 1-452).
T1 sequence: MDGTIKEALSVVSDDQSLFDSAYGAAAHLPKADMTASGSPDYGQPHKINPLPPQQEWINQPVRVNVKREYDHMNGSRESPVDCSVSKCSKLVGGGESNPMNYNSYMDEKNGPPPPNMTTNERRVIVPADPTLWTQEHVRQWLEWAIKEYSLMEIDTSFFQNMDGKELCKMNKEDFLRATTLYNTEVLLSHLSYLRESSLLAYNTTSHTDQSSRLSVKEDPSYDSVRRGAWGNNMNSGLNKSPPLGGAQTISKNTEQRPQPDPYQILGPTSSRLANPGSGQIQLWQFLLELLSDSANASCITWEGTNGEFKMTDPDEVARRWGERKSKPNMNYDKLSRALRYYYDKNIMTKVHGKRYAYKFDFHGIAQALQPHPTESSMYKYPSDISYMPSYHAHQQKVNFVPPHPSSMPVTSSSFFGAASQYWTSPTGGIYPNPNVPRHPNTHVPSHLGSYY
To be noted: protein: recombinant; tags: N-terminal GST; dsDNA, one strand shown. The method in brief: (§1)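 Human transcription factors were made in yeast as GST fusions, captured on glutathione beads and barcoded with DNA. With a tag-only sample included, the pool was incubated with 200 nmole of a random double-stranded 16-mer DNA library in Tris/NaCl/DTT/glycerol buffer at room temperature for 30 min, then crosslinked with 0.1% formaldehyde after washing, ligated by proximity, amplified and sequenced. For binding signal, each hexamer's read frequency for a factor is divided by its frequency for the tag-only sample.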

Another assay concerns the target T2, ELK1 (Homo sapiens, UniProt P19419 1-428).
T2 sequence: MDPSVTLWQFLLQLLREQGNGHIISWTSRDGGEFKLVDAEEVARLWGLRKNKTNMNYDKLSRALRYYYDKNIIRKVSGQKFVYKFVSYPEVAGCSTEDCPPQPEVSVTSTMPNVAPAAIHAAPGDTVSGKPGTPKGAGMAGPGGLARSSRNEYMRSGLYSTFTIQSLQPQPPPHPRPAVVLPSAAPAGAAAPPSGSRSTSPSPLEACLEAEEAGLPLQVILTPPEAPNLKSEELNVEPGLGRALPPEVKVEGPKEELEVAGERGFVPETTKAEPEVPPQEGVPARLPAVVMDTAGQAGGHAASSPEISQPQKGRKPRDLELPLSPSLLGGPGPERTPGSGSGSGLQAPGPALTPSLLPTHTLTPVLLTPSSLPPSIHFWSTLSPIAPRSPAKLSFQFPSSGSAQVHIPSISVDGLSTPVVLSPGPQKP
The note with it: protein: recombinant; tags: N-terminal GST; dsDNA, one strand shown. The method in brief:
as §1

The target of another assay is T3, GABPA (Homo sapiens, UniProt Q06546 1-454).
T3 sequence: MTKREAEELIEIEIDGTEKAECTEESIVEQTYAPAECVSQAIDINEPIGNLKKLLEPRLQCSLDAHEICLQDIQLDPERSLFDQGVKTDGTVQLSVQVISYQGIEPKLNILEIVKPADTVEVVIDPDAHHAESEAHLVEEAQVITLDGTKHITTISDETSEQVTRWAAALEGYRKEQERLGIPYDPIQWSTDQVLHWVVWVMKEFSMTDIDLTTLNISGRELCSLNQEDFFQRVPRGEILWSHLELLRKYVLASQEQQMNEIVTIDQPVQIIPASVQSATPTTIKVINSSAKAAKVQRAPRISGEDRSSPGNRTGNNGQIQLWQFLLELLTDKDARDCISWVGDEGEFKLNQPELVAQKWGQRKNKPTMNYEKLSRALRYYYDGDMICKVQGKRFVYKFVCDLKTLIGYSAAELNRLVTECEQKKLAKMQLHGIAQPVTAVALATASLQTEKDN
To be noted: protein: recombinant; tags: N-terminal GST; dsDNA, one strand shown. The method in brief: as §1

Another assay concerns the target T4, ERG (Homo sapiens, UniProt P11308 1-479).
T4 sequence: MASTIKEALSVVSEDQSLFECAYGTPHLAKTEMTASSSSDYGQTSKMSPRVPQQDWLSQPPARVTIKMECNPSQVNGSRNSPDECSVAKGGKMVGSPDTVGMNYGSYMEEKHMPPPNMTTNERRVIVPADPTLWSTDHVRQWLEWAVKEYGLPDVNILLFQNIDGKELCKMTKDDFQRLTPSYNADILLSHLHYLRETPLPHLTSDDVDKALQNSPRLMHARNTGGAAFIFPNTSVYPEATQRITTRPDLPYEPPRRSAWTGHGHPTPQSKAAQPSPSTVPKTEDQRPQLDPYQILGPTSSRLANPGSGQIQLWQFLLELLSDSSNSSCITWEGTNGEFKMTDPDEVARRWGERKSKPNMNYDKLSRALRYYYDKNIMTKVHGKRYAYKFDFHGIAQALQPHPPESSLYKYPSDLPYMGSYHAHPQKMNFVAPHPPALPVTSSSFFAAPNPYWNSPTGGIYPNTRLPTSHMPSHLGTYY
The note with it: protein: recombinant; tags: N-terminal GST; dsDNA, one strand shown. The method in brief:
as §1

A further assay deals with ELF1 (Homo sapiens, UniProt P32519 1-619). To be noted: protein: recombinant; tags: N-terminal GST; dsDNA, one strand shown. The method in brief:
as §1

For a further assay, the target named is T5, EHF (Homo sapiens, UniProt Q9NZC4 1-300).
T5 sequence: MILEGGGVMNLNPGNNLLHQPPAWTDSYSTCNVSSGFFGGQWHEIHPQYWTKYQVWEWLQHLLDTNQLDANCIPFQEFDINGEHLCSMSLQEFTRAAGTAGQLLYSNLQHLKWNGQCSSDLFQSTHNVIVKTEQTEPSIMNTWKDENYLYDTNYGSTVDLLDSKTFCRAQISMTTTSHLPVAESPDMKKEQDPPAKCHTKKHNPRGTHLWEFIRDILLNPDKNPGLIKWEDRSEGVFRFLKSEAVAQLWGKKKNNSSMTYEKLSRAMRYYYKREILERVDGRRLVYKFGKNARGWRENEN
The note with it: protein: recombinant; tags: N-terminal GST; dsDNA, one strand shown. The method in brief:
as §1

The target of another assay is SPI1 (Homo sapiens, UniProt P17947 1-270). To be noted: protein: recombinant; tags: N-terminal GST; dsDNA, one strand shown. The method in brief:
as §1

The next assay addresses SPIB (Homo sapiens, UniProt Q01892 1-262). To be noted: protein: recombinant; tags: N-terminal GST; dsDNA, one strand shown. The method in brief:
as §1

For a further assay, the target named is T6, ELK3 (Homo sapiens, UniProt P41970 1-407).
T6 sequence: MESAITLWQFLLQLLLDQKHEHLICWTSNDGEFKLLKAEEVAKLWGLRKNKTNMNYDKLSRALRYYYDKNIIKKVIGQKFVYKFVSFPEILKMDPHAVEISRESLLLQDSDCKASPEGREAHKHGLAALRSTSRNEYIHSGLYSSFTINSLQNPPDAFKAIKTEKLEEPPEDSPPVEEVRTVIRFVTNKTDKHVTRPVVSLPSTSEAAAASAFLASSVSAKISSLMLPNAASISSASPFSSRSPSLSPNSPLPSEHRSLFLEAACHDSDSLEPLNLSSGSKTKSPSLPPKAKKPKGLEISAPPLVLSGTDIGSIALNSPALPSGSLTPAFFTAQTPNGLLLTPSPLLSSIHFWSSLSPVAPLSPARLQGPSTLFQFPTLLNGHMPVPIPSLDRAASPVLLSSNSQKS
To be noted: protein: recombinant; tags: N-terminal GST; dsDNA, one strand shown. The method in brief: as §1

Another assay has as its target T7, FEV (Homo sapiens, UniProt Q99581 1-238).
T7 sequence: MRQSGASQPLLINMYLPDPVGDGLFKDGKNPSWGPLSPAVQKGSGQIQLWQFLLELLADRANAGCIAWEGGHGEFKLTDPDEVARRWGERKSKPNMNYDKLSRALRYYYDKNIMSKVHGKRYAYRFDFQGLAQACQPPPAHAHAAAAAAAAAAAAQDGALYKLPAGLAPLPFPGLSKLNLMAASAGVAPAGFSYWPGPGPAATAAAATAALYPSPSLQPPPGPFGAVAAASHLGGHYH
The note with it: protein: recombinant; tags: N-terminal GST; dsDNA, one strand shown. The method in brief: as §1

Another assay addresses ETV5 (Homo sapiens, UniProt P41161 1-510). To be noted: protein: recombinant; tags: N-terminal GST; dsDNA, one strand shown. The method in brief:
as §1

A further assay has as its target HSF1 (Homo sapiens, UniProt Q00613 1-529). The note with it: protein: recombinant; tags: N-terminal GST; chain copies: 3; dsDNA, one strand shown. The method in brief:
as §1

The target in another assay is T8, SPIC (Homo sapiens, UniProt Q8N5J4 1-248).
T8 sequence: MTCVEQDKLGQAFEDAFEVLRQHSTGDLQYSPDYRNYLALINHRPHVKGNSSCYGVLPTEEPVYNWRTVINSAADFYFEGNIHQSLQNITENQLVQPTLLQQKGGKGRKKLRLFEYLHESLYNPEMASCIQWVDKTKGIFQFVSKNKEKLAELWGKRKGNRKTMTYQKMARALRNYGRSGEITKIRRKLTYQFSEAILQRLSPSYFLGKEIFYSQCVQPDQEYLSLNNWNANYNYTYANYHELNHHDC
To be noted: protein: recombinant; tags: N-terminal GST; dsDNA, one strand shown. The method in brief:
as §1

For a further assay, the target named is ELF4 (Homo sapiens, UniProt Q99607 1-663). The note with it: protein: recombinant; tags: N-terminal GST; dsDNA, one strand shown. The method in brief:
as §1

The next assay deals with T9, ELK4 (Homo sapiens, UniProt P28324-2 1-405).
T9 sequence: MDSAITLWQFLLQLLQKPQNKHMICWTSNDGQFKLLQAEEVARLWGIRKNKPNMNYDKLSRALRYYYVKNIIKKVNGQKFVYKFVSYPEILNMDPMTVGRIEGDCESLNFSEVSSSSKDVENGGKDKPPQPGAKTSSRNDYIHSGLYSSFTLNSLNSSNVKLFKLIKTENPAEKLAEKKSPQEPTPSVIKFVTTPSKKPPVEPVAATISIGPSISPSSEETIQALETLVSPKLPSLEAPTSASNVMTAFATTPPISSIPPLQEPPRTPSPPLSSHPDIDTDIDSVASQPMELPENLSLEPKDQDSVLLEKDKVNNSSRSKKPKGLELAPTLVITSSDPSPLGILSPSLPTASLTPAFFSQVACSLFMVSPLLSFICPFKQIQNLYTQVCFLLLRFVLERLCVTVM
The note with it: protein: recombinant; tags: N-terminal GST; dsDNA, one strand shown. The method in brief:
as §1

In a further assay the target is T10, ETV2 (Homo sapiens, UniProt O00321 1-342).
T10 sequence: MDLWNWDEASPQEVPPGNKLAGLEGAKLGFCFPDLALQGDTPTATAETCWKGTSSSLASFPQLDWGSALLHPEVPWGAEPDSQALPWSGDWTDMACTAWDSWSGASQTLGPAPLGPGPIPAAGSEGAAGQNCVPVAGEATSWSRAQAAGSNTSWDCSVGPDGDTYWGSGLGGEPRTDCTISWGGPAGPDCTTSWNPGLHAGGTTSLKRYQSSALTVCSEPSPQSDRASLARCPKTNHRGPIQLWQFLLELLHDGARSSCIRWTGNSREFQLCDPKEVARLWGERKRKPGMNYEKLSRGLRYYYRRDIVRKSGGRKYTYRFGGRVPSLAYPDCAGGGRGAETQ
To be noted: protein: recombinant; tags: N-terminal GST; dsDNA, one strand shown. The method in brief: as §1

The target of a further assay is T11, ELF3 (Homo sapiens, UniProt P78545 1-371).
T11 sequence: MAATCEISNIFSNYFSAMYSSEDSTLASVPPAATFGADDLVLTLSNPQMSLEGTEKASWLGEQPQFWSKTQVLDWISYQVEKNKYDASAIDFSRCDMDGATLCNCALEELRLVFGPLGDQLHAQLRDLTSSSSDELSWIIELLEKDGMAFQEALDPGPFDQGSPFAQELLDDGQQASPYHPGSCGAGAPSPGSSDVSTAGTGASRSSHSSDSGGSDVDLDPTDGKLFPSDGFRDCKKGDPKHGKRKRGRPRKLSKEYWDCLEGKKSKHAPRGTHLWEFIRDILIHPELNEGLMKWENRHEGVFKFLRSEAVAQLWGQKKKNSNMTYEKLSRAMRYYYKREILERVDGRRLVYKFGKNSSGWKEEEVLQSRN
The note with it: protein: recombinant; tags: N-terminal GST; dsDNA, one strand shown. The method in brief:
as §1

The next assay addresses CRX (Homo sapiens, UniProt O43186 1-299). The note with it: protein: recombinant; tags: N-terminal GST; dsDNA, one strand shown. The method in brief: as §1
The target of the next assay is ETV1 (Homo sapiens, UniProt P50549 1-477). To be noted: protein: recombinant; tags: N-terminal GST; dsDNA, one strand shown. The method in brief:
as §1

Chain of ELF1 (P32519 whole entry): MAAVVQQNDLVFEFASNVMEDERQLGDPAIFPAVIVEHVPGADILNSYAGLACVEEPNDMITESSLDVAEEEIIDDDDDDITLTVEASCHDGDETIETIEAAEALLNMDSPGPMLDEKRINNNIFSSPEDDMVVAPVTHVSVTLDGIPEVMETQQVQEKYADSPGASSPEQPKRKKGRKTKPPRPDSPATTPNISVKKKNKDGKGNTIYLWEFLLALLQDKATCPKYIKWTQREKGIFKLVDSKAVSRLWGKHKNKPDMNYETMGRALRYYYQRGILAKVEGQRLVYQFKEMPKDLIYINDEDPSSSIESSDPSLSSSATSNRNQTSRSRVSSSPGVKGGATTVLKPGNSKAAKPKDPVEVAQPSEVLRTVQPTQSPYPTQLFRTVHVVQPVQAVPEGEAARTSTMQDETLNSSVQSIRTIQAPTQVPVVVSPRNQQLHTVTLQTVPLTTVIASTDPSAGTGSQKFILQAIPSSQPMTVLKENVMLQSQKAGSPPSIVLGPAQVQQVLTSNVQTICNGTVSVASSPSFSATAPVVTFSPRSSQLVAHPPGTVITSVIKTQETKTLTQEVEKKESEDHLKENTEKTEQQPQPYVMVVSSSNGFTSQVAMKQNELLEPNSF
Chain of CRX (O43186 whole entry): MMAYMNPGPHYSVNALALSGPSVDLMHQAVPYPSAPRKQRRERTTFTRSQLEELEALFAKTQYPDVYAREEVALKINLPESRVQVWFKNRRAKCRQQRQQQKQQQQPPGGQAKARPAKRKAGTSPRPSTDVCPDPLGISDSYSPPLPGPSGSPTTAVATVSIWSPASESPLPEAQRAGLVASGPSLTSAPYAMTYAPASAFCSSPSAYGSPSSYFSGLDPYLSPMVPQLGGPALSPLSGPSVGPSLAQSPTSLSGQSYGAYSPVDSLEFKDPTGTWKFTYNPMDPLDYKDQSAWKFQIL
Chain of ETV5 (P41161 whole entry): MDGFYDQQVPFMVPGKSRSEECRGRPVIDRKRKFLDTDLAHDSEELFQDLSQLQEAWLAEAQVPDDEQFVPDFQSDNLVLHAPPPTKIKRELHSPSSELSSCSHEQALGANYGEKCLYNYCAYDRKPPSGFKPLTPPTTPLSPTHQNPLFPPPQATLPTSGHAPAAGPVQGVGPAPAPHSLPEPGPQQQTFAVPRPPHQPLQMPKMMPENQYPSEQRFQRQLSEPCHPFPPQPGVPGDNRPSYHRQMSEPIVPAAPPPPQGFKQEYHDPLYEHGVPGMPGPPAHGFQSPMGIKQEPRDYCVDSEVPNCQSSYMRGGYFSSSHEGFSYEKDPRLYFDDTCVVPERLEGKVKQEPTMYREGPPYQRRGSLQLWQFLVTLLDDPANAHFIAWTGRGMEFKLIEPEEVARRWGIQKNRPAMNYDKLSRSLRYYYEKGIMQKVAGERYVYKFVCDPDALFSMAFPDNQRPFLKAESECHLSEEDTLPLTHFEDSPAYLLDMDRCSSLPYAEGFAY
Chain of HSF1 (Q00613 whole entry): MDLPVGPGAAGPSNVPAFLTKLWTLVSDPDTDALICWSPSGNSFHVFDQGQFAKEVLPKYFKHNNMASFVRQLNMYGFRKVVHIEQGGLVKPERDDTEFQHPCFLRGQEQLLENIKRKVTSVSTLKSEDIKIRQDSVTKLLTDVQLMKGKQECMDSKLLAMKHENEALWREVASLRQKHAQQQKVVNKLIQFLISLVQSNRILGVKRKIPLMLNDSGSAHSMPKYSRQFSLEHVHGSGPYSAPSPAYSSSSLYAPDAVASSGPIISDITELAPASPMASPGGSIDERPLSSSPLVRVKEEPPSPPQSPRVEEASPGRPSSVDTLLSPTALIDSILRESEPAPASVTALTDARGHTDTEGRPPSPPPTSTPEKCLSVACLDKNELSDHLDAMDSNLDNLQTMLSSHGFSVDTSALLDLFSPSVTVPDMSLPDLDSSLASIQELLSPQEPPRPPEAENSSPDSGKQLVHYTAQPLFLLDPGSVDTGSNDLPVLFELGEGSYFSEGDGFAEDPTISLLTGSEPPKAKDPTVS
Chain of SPIB (Q01892 whole entry): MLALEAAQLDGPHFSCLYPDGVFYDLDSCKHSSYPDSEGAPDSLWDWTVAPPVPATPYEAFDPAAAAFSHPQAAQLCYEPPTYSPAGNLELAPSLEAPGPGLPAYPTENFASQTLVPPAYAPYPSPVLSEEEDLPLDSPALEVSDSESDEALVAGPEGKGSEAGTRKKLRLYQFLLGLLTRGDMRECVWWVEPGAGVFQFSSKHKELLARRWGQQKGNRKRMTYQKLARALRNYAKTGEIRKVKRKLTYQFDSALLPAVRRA
Chain of ELF4 (Q99607 whole entry): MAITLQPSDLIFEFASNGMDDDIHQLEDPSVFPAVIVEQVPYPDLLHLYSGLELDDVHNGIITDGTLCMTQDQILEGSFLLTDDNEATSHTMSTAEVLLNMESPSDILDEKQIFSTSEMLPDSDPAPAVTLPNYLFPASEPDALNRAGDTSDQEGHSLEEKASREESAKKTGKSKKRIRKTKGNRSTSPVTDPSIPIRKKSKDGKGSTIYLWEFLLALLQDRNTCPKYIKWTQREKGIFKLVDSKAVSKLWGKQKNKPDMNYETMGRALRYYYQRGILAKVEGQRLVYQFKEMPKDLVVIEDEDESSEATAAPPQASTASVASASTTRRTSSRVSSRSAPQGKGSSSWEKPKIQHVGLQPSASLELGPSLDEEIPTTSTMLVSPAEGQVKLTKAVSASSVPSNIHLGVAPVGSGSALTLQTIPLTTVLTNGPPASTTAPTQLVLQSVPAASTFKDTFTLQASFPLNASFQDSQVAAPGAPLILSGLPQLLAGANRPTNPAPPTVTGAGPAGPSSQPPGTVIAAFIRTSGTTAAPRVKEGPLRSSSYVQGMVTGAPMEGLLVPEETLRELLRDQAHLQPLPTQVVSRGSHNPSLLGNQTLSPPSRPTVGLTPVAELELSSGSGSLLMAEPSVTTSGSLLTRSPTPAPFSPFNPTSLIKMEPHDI
Chain of ETV1 (P50549 whole entry): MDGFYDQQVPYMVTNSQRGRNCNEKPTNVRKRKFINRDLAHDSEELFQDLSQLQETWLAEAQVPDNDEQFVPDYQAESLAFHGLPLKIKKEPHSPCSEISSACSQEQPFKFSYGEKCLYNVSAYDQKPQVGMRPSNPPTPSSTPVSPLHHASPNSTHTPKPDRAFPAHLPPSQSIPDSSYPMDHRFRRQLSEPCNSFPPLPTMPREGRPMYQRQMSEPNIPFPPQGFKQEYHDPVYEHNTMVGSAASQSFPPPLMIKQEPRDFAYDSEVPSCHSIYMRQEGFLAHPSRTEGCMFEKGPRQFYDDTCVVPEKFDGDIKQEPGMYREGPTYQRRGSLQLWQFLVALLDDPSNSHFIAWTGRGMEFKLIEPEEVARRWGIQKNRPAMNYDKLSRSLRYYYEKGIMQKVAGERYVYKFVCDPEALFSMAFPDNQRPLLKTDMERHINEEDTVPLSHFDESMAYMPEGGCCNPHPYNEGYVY

Take CGCTCT: the binding signal in the assay with FLI1 is 1.39 fold enrichment (6-mer frequency, TF over GST control); with ELK1 it was 1.25 fold enrichment (6-mer frequency, TF over GST control); with GABPA it was 1.34 fold enrichment (6-mer frequency, TF over GST control); in the assay with ERG, 1.21 fold enrichment (6-mer frequency, TF over GST control); with ELF1, 1.3 fold enrichment (6-mer frequency, TF over GST control); with EHF, 1.21 fold enrichment (6-mer frequency, TF over GST control). The binding signal with SPI1 is 1.21 fold enrichment (6-mer frequency, TF over GST control); in the assay with SPIB it was 1.16 fold enrichment (6-mer frequency, TF over GST control); with ELK3 it was 1.18 fold enrichment (6-mer frequency, TF over GST control); with FEV, 1.27 fold enrichment (6-mer frequency, TF over GST control); with ETV5 it was 1.34 fold enrichment (6-mer frequency, TF over GST control); in the assay with HSF1, 1.17 fold enrichment (6-mer frequency, TF over GST control). In addition, the binding signal was 1.31 fold enrichment (6-mer frequency, TF over GST control) with SPIC; 1.39 fold enrichment (6-mer frequency, TF over GST control) with ELF4; 1.07 fold enrichment (6-mer frequency, TF over GST control) with ELK4; 1.12 fold enrichment (6-mer frequency, TF over GST control) with ETV2; 1.24 fold enrichment (6-mer frequency, TF over GST control) with ELF3; 1.05 fold enrichment (6-mer frequency, TF over GST control) with CRX. The binding signal with ETV1 was 1.25 fold enrichment (6-mer frequency, TF over GST control).
